Assay results reported in PMC6212790, “How bacterial xenogeneic silencer rok distinguishes foreign from self DNA in its resident genome”.
Over roughly 33,000 sequences, “e-score” has its median near -0.038; the highest 2% begin near 0.33. Shown is part of a subset that was picked to be rich in the highest values.

The sequences below were run against T1, GST-Rok-C97-191 (Bacillus subtilis subsp. subtilis str. …, UniProt O34857 97-191) (assay: protein binding microarray; Rok is a gene silencer of Bacillus subtilis; high values mean tight binding). Settings: protein: recombinant; tags: GST (pTH5325, pDEST15-Magic modified); dsDNA, one strand shown.
T1 sequence: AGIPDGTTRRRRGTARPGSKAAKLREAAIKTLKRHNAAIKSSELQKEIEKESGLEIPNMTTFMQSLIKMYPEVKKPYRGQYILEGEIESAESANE
Outline: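 Every oligonucleotide joins a 25-mer constant primer to a 35-mer variable part drawn from a de Bruijn sequence of order 10, so each non-palindromic 8-mer appears at least 32 times and each palindromic 8-mer 16 times. The preference for every 8-mer is reported as a unitless, rank-based enrichment score (E-score). This score spans 0.5 for the most favored 8-mer to −0.5 for the most disfavored.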

Sequence | binding signal [E-score]
AAGGAAGC | -0.125
GTCTACAA | -0.0759
TCAGGAGA | -0.166
CATTGATA | 0.26
CCTGTCCC | 0.0167
ACTGCGCG | -0.0406
ATTGACCG | -0.00184
CCTATGTA | 0.302
CCTAGCTA | 0.144
ACGGTAGC | 0.0805
CGACCAGC | -0.129
GTATATTA | 0.371
CAATATAC | 0.243
AATATAGC | 0.349
AAGTAGAT | 0.407
ATCTATAA | 0.355
GATTGCTA | 0.18
ATAATACG | 0.344
AGAAAAGC | 0.217
ATATTCTC | 0.327
CAAGGGCC | -0.186
GAGTTCAC | 0.0331
AGTCTGGG | -7.1e-05
CAAATTTA | 0.31
CGATTATA | 0.261

Sequence | binding signal [E-score]
CAATTGTA | 0.251
TAGATCAA | 0.156
ACTATAGC | 0.207
GAACCTAC | 0.198
TCACTAAA | 0.164
AAGAAGTG | 0.201
GGGTAGAA | 0.384
AAATAGAC | 0.0478
TAAGTACA | 0.35
CTAGATAA | 0.3
GAACTATC | 0.261
CAACTAGA | 0.255
CTGCGCCC | -0.144
AAATTTAA | 0.299
GGAAAAAA | -0.0552
AAAACTAA | 0.255
AACAGAGG | -0.0648
AGTACTAA | 0.277
AATAAAAA | 0.295
ATACTTTA | 0.196
CCTATTAC | 0.247
CGCACTGC | 0.0347
AAATTTGT | 0.33
CACATGCA | 0.206
AGTCAACT | 0.173

Sequence | binding signal [E-score]
GACAAGTA | 0.226
AGTGGTAG | 0.378
AGCCGTTC | -0.05
ACTCATCG | 0.0111
GACCTTGC | -0.129
CCGCAAGA | -0.109
GAAATCTA | 0.383
CGTAGTAA | 0.205
CAAGAAAC | 0.224
TAGTAATA | 0.403
CTCCTTGA | -0.109
AACAAGTT | 0.0415
AGCGGGAG | -0.145
GCATGCTA | 0.0693
ATACTGTG | -0.082
TATCTAGA | 0.159
CAACTACC | 0.271
ACCCGCAA | -0.0817
CTATTGTA | 0.355
AGTAAATG | 0.205
CTTAGTTA | 0.189
AATATCGT | 0.204
ACGAACTC | -0.0425
CGAAACCA | -0.131
AGGTCCTC | -0.0779

Sequence | binding signal [E-score]
TAACGTTA | 0.339
CCAAACTC | -0.0249
CATATATC | 0.279
GCTAATTA | 0.289
TATGCCCA | -0.134
CATGAATG | -0.00652
TATACTAA | 0.382
ACCAGGCG | -0.1
GTAGATTA | 0.344
GTATAACA | 0.141
ATATATAT | 0.443
CTGTAGAA | 0.258
GACAAGGC | -0.188
AAGGGTGC | -0.165
AGGTAGTC | 0.0784
ATGCATAC | 0.0643
AATACATA | 0.308
AGACATTA | 0.0762
ATATTATA | 0.379
ATACAAAA | 0.276
ATACCTAC | 0.333
AAACTACG | 0.387
GATACATA | 0.377
CACTATTA | 0.202
AATCGTGA | -0.118

Sequence | binding signal [E-score]
CCTTATTA | 0.0213
AACTGGAC | -0.0284
CAATAGTA | 0.33
AAATGTAT | 0.27
CAAAGAAC | 0.232
CATGTAAA | 0.25
AGCATTTG | -0.0352
GATCTAAC | 0.0254
ATACTCTC | 0.0157
ATTATTAC | 0.387
GGAGTAAA | 0.000261
AAAATGCA | 0.153
CATATTAA | 0.194
TACTAATA | 0.298
TAAATTTA | 0.405
AAGTAAAA | 0.335
AACTCTCT | 0.0603
CATATGTC | 0.00539
ATAATATA | 0.435
CGAGTCTA | -0.0403
TATTTCCA | 0.228
ACATCATG | -0.155
AATATAAG | 0.26
GTAATAGA | 0.284
CTTATTCC | 0.00112

Sequence | binding signal [E-score]
CGAAACTC | 0.0357
GACCGCTA | 0.0642
AAATATAG | 0.22
AGGTAGAT | 0.36
ACAGTCCC | -0.126
AATATAAC | 0.205
AGCTACGA | 0.191
GCAGTTTA | 0.113
GCTAGATA | 0.288
ATATAATA | 0.446
CACGTAGA | -0.0653
AATCCGAA | 0.0539
AGCGTAAG | -0.0539
GAAAAACA | 0.0708
ATTTTTCG | 0.181
CACAAATA | 0.243
AGTAGATA | 0.456
CCTTAGGA | 0.047
CGCTAGAC | 0.00486
AATAGTCG | -0.0896
AAGTAAAT | 0.359
ACACACCC | -0.0492
AATTCTAT | 0.286
CCTACTAC | 0.343
CGATATAG | 0.238

Sequence | binding signal [E-score]
ATATTTAA | 0.338
GTATACCA | 0.267
CCAAACTA | 0.376
GAATGTAC | 0.304
ATACATAA | 0.273
CAATGAAA | -0.098
ATATACTC | 0.293
CTGAAGGA | -0.156
ATATTATG | 0.0424
CAGATATA | 0.195
AACGCCAG | -0.0768
ATAGTTAC | 0.254
ACTAAACT | 0.244
ACATATAT | 0.4
TTTAGAAA | 0.175
AGATATTG | 0.186
CTACTGTA | 0.384
CCTATTAG | 0.16
AATCTAGC | 0.234
TAGAATCA | 0.222
CTACAAAC | 0.114
CTGCCTTC | -0.104
TAAGGCAA | 0.0603
AGTAGAAG | 0.276
GATCTATA | 0.305

Sequence | binding signal [E-score]
AACATCTT | 0.0861
ACAACGAG | -0.0859
AATATTGA | 0.22
AGGTAATG | 0.113
CAACAGTA | 0.315
TATATTAA | 0.387
CGTGGTAG | 0.206
AGTAGTAG | 0.385
AAACTACT | 0.464
AACTAGAG | 0.0733
AGAAGCTC | -0.0476
CCAGCGTC | -0.163
GGTAGCGA | 0.0646
ACTACCCA | 0.332
CATAGTGC | -0.076
GGTATACA | 0.15
ACTAGAAG | 0.199
ACTACTCT | 0.19
AAATTACA | 0.325
GAGCCTAC | -0.193
AGGTGAAG | -0.109
CGCCACCG | -0.0411
GCTAACAC | -0.0971
CGGATACC | 0.0204
CTAGTTGA | 0.2

Sequence | binding signal [E-score]
AAAGTTAA | -0.0842
GTTAAAAC | 0.0593
CCTACTAG | 0.18
ATTAGTTG | 0.118
AAATAGCG | 0.13
ATTAATTC | 0.147
ATCTACCA | 0.469
CTAAATAC | 0.287
AATAGTAA | 0.338
AAATTTGA | 0.0368
ACTCACTG | 0.00942
GCTGATTA | 0.0269
CTGTACCA | -0.0649
CGTCCTTA | 0.175
GTTACAGA | 0.21
CCTAATTC | 0.115
CGAATGAG | -0.0259
ACTGACGG | -0.0188
CTCGAAAC | 0.104
ACCTACCT | 0.154
ATTTGCTG | -0.0116
AATGTCGT | -0.087
